Measured values taken from PubChem BioAssay (Tox21).
Records with an inconclusive call do not appear. Where a call stands in place of a potency, no number is given. Unmarked numbers belong to inactive results. Calls of active or inactive are those of the source. Unless noted, the call rests on the fitted dose curve; in most records, active means well fitted curve in the direction sought with a large enough effect in the repeat runs; inconclusive means weak or mixed curves; inactive means no such curve, though single readings can be large; an effect the other way counts as inactive or inconclusive.

Tests used:
[1] = qHTS RealTime-Glo MT Cell Viability Assay in HEK293 cells - 8 hour (AID 1224887); further: top concentration of the series differs between compounds; nearly all actives have a fitted effect of over 50% in size
In short: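 Tox21 screen in HEK293 using RealTime-Glo MT chemistry, with cells and reagent co-dispensed. Luminescence proportional to viable cell number was captured at intervals during 40 h compound exposure at 37 C.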

[2] = A CellTox Green Cytotoxicity Assay to monitor cytotoxicity in HEK293 cells - 16 hour (AID 1224888); further: nearly all actives have a fitted effect of over 35% in size
In short: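 Seeding of HEK293 cells together with cytotoxicity dye preceded a 5 h incubation at 37 C/5% CO2. Test compounds in DMSO were then added and fluorescence monitored across 40 h.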

[3] = qHTS RealTime-Glo MT Cell Viability Assay in HepG2 cells - 0 hour (AID 1224889); further: nearly all actives have a fitted effect of over 50% in size; further: potency means the concentration at half of the fitted maximal effect
In short: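 Real-time, nonlytic viability: 600 HepG2 cells/well mixed with NanoLuc enzyme plus prosubstrate; 5 h settle, compound (DMSO) added by pintool; luminescence monitored over 40 h at 37 C.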

[4] = qHTS assay to identify small molecule antagonists of the estrogen receptor alpha (ER-alpha) signaling pathway using the BG1 cell line in the presence of 0.1 nM 17-beta-estradiol - cell viability counter screen (AID 1259241); further: nearly all actives have a fitted effect of over 40% in size
In short: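 VM7Luc4E2 cells (endogenous full-length ER-alpha, 4xERE-luciferase), cultured 5 days in charcoal-stripped serum, exposed to compounds with 0.1 nM 17beta-estradiol (final) for 22 hr at 37C. Viability read in same wells as live-cell protease fluorescence after 30 min.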

[5] = qHTS assay to identify small molecule antagonists of the androgen receptor (AR) signaling pathway using the MDA cell line in the presence of 0.5 nM R1881 - cell viability counter screen (AID 1259242); further: nearly all actives have a fitted effect of over 45% in size
In short: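 R1881 at 0.5 nM final stimulated MDA-kb2 cells during 16 hr compound treatment at 37C. Cytotoxicity read: CellTiter-Fluor fluorescence after 30 min.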

[6] = molecular target: Androgen receptor (Homo sapiens) (UniProt P10275); test: qHTS assay to identify small molecule antagonists of the androgen receptor (AR) signaling pathway using the MDA cell line in the presence of 0.5 nM R1881 (AID 1259243); further: nearly all actives have a fitted effect of over 50% in size
Sequence of Androgen receptor (Homo sapiens) (P10275 whole entry, looked up): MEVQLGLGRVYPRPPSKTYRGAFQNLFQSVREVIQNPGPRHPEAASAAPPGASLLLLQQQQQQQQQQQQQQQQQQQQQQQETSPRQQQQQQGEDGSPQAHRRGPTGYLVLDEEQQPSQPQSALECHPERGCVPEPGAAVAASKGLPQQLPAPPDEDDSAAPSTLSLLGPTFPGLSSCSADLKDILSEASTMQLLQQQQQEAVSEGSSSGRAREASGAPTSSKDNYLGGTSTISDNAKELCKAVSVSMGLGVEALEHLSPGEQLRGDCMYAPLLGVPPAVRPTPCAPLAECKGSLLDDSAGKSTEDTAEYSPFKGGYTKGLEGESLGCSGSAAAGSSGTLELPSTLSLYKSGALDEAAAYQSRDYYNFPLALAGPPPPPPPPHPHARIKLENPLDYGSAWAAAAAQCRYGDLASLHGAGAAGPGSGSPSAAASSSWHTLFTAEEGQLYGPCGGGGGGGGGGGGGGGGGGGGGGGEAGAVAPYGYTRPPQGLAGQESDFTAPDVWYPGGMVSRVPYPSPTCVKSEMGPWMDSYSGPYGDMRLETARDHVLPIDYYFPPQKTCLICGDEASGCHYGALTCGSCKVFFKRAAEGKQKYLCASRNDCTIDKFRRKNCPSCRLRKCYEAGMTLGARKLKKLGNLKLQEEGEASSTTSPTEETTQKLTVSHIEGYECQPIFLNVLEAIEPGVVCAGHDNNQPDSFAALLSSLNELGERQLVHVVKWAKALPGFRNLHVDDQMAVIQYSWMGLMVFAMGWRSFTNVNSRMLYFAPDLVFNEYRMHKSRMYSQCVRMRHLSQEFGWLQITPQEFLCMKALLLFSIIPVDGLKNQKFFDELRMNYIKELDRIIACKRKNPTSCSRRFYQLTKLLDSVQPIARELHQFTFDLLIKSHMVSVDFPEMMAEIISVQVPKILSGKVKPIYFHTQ
In short: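 We exposed MDA-kb2 cells to compounds under 0.5 nM R1881 stimulation for 16 hr at 37C and quantified MMTV-driven luciferase by luminescence.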

[7] = molecular target: Estrogen receptor (Homo sapiens) (UniProt P03372); test: qHTS assay to identify small molecule antagonists of the estrogen receptor alpha (ER-alpha) signaling pathway using the BG1 cell line in the presence of 0.1 nM 17-beta-estradiol (AID 1259244); further: nearly all actives have a fitted effect of over 50% in size
Sequence of Estrogen receptor (Homo sapiens) (P03372 whole entry, looked up): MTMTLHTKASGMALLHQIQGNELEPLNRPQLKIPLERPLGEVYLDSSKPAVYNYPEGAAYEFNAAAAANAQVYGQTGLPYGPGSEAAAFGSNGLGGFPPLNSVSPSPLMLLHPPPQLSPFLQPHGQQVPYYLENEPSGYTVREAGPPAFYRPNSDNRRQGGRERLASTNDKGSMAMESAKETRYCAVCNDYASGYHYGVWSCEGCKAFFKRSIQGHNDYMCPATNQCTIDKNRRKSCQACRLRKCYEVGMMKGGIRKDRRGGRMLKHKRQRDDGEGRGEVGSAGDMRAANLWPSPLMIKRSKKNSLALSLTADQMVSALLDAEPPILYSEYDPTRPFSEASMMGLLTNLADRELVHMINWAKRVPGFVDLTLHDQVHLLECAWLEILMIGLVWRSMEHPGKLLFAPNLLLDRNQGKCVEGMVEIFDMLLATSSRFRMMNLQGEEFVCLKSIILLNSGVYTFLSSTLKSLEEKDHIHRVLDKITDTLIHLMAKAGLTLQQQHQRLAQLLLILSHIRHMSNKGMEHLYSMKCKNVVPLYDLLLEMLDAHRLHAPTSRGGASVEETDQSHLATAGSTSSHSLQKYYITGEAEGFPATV
In short: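 VM7Luc4E2; 4xERE-luciferase; 0.1 nM E2 final; 22 h co-incubation, 37C; ONE-Glo luminescence after 30 min at room temperature.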

[8] = qHTS assay to identify small molecule HDAC inhibitors (AID 1259364);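 further: wild-type HCT-116 cells with endogenous class I/II HDAC activity; top concentration of the series differs between compounds; nearly all actives have a fitted effect of over 45% in size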
In short: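 Relative class I and II HDAC activity is taken from the luminogenic signal in HCT-116 cells, with compound exposure 2 hr and reagent development 30 min at room temperature.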

[9] = A CellTox Green Cytotoxicity Assay to monitor cytotoxicity in HepG2 cells - 8 hour (AID 1224890); further: nearly all actives have a fitted effect of over 45% in size
In short: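 Nonlytic assay: viable cells exclude the dye, so fluorescence scales with cell death. HepG2 at 600 cells/well, compounds added after 5 h, signal read across 40 h.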

[10] = qHTS assay to identify small molecule phospholipidosis (PLD) inducers (AID 1259344; active means well fitted curve in the direction sought with a large enough effect; an effect the other way counts as inactive or inconclusive)
In short: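 HepG2 cells on collagen I, attached 4 h at 37 C, were co-treated with compound and LipidTOX Red dye for 24 h at 37 C, then fixed with paraformaldehyde plus Hoechst 33342 and imaged by high-content microscopy for phospholipid accumulation.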

Structure (SMILES)	outcome [1]	Potency [2]	Potency [3]	outcome [4]	outcome [5]	Potency [6]	outcome [7]	Potency [8]	Potency [9]	Potency [10]
CC(O)C(CO)C(C)O (stereo not drawn)	inactive	inactive	inactive	inactive	inactive	inactive	inactive	inactive	–	–
CC(CC(=O)Cl)CC(C)(C)C (stereo not drawn)	inactive	inactive	inactive	inactive	inactive	–	inactive	–	–	–
COC(=O)/C=C(\C)CCC=C(C)C	inactive	inactive	inactive	–	inactive	–	inactive	inactive	inactive	–
N#Cc1ccccc1C#N	inactive	inactive	inactive	–	inactive	inactive	inactive	inactive	inactive	–
CC(C)(C)NCC(O)COc1cccc2c1CCC(=O)N2 (stereo not drawn)	inactive	inactive	inactive	–	inactive	inactive	–	inactive	inactive	inactive
CN(C)c1cc(NC(=O)CNC(C)(C)C)c(O)c2c1C[C@H]1C[C@H]3[C@H](N(C)C)C(=O)C(C(N)=O)=C(O)[C@@]3(O)C(=O)C1=C2O	inactive	inactive	inactive	inactive	inactive	inactive	inactive	inactive	–	inactive
CC(=O)OCC(=O)[C@@]1(O)CC[C@H]2[C@@H]3CCC4=CC(=O)C=C[C@]4(C)[C@H]3[C@@H](O)C[C@@]21C	inactive	inactive	10.7 µM (active)	–	inactive	–	inactive	inactive	inactive	inactive
Nc1nc(Cl)cc(Cl)n1	inactive	inactive	inactive	–	inactive	–	inactive	inactive	inactive	–
COC(=O)c1ccc(NC(C)=O)cc1OC	inactive	inactive	inactive	inactive	inactive	inactive	inactive	inactive	–	–
O=CN1CCCCC1	inactive	inactive	inactive	–	inactive	–	inactive	inactive	inactive	–
CCC(C)(C)C	inactive	inactive	inactive	–	inactive	–	inactive	inactive	inactive	–
C=CC(=O)OCCOCCOCC	inactive	inactive	inactive	–	inactive	–	–	inactive	inactive	–
O=Cc1ccccc1S(=O)(=O)O	inactive	inactive	inactive	–	inactive	–	–	inactive	inactive	–
CCCCC(O)/C=C(C)/C=C/C=C/C(=O)N1CCCC1=O (stereo not drawn)	inactive	inactive	inactive	–	inactive	–	inactive	–	inactive	–
Cc1nnc(C(=O)NC(C)(C)c2nc(C(=O)NCc3ccc(F)cc3)c(O)c(=O)n2C)o1	inactive	inactive	inactive	–	inactive	–	–	inactive	inactive	inactive
C=CCN1CCc2nc(N)sc2CC1	inactive	inactive	inactive	inactive	inactive	inactive	–	inactive	–	inactive
COc1cc(OC)cc(OC)c1	inactive	inactive	inactive	–	inactive	inactive	inactive	inactive	inactive	inactive
O=S(=O)(O)c1cc(I)c(O)c2ncccc12	inactive	inactive	inactive	–	inactive	–	–	inactive	inactive	inactive
CN1C(CCl)Nc2cc(Cl)c(S(N)(=O)=O)cc2S1(=O)=O (stereo not drawn)	inactive	inactive	inactive	–	inactive	–	inactive	inactive	inactive	inactive
CN1CCN(C(=O)C2CCCCC2)CC1	inactive	inactive	inactive	–	inactive	–	inactive	inactive	inactive	inactive
CC(C)CC(O)Cc1ccccc1 (stereo not drawn)	inactive	inactive	inactive	inactive	inactive	inactive	inactive	inactive	–	–
CC1(C)CC(N)CC(C)(C)N1	inactive	inactive	inactive	–	inactive	–	–	inactive	inactive	–
O=c1[nH]c(=O)c2cn[nH]c2[nH]1	inactive	inactive	inactive	inactive	inactive	–	–	inactive	inactive	–
CC12CCCC=C1C(=O)OC2=O (stereo not drawn)	inactive	inactive	inactive	–	inactive	inactive	–	inactive	inactive	–
C=C(C)C(=O)OCCCC	inactive	inactive	inactive	–	inactive	inactive	–	inactive	inactive	–
